# Measured values published in PMC11006913.
# Substitutions are numbered along the chain they refer to.
# Columns and labels:
# Experiment in all cases: PBM; 200 nM protein, PBS
# Details in all cases: dsDNA, one strand shown
# SHOX [1] = target: SHOX (Homo sapiens, UniProt O15266 103-189)
# SIX6 [2] = target: T1, SIX6 (Homo sapiens, UniProt O95475 114-200, L167I)
# T1 sequence: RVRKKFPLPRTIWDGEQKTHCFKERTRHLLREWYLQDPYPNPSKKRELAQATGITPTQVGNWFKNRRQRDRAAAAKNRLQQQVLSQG
# SIX6 [3] = target: T2, SIX6 (Homo sapiens, UniProt O95475 114-200, L143V)
# T2 sequence: T1 sequence with L30V, I54L
# SIX6 [4] = target: T3, SIX6 (Homo sapiens, UniProt O95475 114-200, H141N)
# T3 sequence: T1 sequence with H28N, I54L
# SIX6 [5] = target: T4, SIX6 (Homo sapiens, UniProt O95475 114-200, T165P)
# T4 sequence: T1 sequence with T52P, I54L
# SIX6 [6] = target: T5, SIX6 (Homo sapiens, UniProt O95475 114-200, L167M)
# T5 sequence: T1 sequence with I54M
# SIX6 [7] = target: T6, SIX6 (Homo sapiens, UniProt O95475 114-200, L143M)
# T6 sequence: T1 sequence with L30M, I54L
# SIX6 [8] = target: T7, SIX6 (Homo sapiens, UniProt O95475 114-200, L143I)
# T7 sequence: T1 sequence with L30I, I54L
# SIX6 [9] = target: T8, SIX6 (Homo sapiens, UniProt O95475 114-200, T165G)
# T8 sequence: T1 sequence with T52G, I54L
# HOXA2 [10] = target: HOXA2 (Homo sapiens, UniProt O43364 129-215, R185T)
# HOXA2 (Homo sapiens, UniProt O43364 129-215, R185T), sequence (O43364 129-215 R185T): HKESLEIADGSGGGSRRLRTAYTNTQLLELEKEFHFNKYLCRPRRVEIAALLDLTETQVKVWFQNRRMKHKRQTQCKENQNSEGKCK
# SIX6 [11] = target: T9, SIX6 (Homo sapiens, UniProt O95475 114-200, T139Q)
# T9 sequence: T1 sequence with T26Q, I54L
# MSX2 [12] = target: MSX2 (Homo sapiens, UniProt P35548 130-214, R199I)
# MSX2 (Homo sapiens, UniProt P35548 130-214, R199I), sequence (P35548 130-214 R199I): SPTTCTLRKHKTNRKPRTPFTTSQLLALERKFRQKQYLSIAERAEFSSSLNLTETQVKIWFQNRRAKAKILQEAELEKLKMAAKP
# SIX6 [13] = target: T10, SIX6 (Homo sapiens, UniProt O95475 114-200, T165A)
# T10 sequence: T1 sequence with T52A, I54L
# SHOX [14] = target: SHOX (Homo sapiens, UniProt O15266 103-189, R173C)
# SHOX (Homo sapiens, UniProt O15266 103-189, R173C), sequence (O15266 103-189 R173C): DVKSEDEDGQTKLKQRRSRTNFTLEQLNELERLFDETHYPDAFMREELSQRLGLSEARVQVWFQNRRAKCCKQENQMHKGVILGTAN
# HOXA2 [15] = target: HOXA2 (Homo sapiens, UniProt O43364 129-215, R185K)
# HOXA2 (Homo sapiens, UniProt O43364 129-215, R185K), sequence (O43364 129-215 R185K): as the sequence (O43364 129-215 R185T) above, with T57K counted along it
# MSX2 [16] = target: MSX2 (Homo sapiens, UniProt P35548 130-214)
# MSX2 (Homo sapiens, UniProt P35548 130-214), sequence (P35548 130-214): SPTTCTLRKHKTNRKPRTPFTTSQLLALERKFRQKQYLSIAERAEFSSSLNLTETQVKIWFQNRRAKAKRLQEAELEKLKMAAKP
# SIX6 [17] = target: T11, SIX6 (Homo sapiens, UniProt O95475 114-200, L167V)
# T11 sequence: T1 sequence with I54V
# SIX6 [18] = target: T12, SIX6 (Homo sapiens, UniProt O95475 114-200)
# T12 sequence: T1 sequence with I54L
# SIX6 [19] = target: T13, SIX6 (Homo sapiens, UniProt O95475 114-200, T165I)
# T13 sequence: T1 sequence with T52I, I54L
# MSX2 [20] = target: MSX2 (Homo sapiens, UniProt P35548 130-214, F161Y)
# MSX2 (Homo sapiens, UniProt P35548 130-214, F161Y), sequence (P35548 130-214 F161Y): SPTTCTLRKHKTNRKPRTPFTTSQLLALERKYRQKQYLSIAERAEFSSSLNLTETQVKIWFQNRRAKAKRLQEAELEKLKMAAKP
# HOXA2 [21] = target: HOXA2 (Homo sapiens, UniProt O43364 129-215, Y150S)
# HOXA2 (Homo sapiens, UniProt O43364 129-215, Y150S), sequence (O43364 129-215 Y150S): as the sequence (O43364 129-215 R185T) above, with Y22S, T57R counted along it
# HOXA2 [22] = target: HOXA2 (Homo sapiens, UniProt O43364 129-215)
# HOXA2 (Homo sapiens, UniProt O43364 129-215), sequence (O43364 129-215): as the sequence (O43364 129-215 R185T) above, with T57R counted along it
# CRX [23] = target: CRX (Homo sapiens, UniProt O43186 26-111)
# CRX (Homo sapiens, UniProt O43186 26-111), sequence (O43186 26-111): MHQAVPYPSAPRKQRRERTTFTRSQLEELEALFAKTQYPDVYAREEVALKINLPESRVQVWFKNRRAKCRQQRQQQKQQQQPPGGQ
# CRX [24] = target: CRX (Homo sapiens, UniProt O43186 26-111, E42D)
# CRX (Homo sapiens, UniProt O43186 26-111, E42D), sequence (O43186 26-111 E42D): as the sequence (O43186 26-111) above, with E17D counted along it
# HOXD13 [25] = target: HOXD13 (Homo sapiens, UniProt P35453 263-343, T313R)
# HOXD13 (Homo sapiens, UniProt P35453 263-343, T313R), sequence (P35453 263-343 T313R): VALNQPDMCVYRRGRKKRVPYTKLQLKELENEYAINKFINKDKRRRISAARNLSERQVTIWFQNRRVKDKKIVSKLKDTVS
# HOXD13 [26] = target: HOXD13 (Homo sapiens, UniProt P35453 263-343)
# HOXD13 (Homo sapiens, UniProt P35453 263-343), sequence (P35453 263-343): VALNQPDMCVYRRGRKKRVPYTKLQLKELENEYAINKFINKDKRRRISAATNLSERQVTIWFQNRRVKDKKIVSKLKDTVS
# HOXD13 [27] = target: HOXD13 (Homo sapiens, UniProt P35453 263-343, T313A)
# HOXD13 (Homo sapiens, UniProt P35453 263-343, T313A), sequence (P35453 263-343 T313A): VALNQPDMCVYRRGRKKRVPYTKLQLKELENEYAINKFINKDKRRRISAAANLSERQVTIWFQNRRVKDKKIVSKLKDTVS
# CRX [28] = target: CRX (Homo sapiens, UniProt O43186 26-111, R41L)
# CRX (Homo sapiens, UniProt O43186 26-111, R41L), sequence (O43186 26-111 R41L): as the sequence (O43186 26-111) above, with R16L counted along it
# HOXA4 [29] = target: HOXA4 (Homo sapiens, UniProt Q00056 201-287, W262R)
# HOXA4 (Homo sapiens, UniProt Q00056 201-287, W262R), sequence (Q00056 201-287 W262R): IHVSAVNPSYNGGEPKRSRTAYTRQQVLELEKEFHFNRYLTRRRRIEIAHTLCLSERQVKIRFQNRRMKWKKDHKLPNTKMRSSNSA
# HOXB6 [30] = target: HOXB6 (Homo sapiens, UniProt P17509 132-218, K202E)
# HOXB6 (Homo sapiens, UniProt P17509 132-218, K202E), sequence (P17509 132-218 K202E): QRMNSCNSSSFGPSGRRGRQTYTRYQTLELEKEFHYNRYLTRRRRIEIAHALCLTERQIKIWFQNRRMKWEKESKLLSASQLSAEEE
# HOXA4 [31] = target: HOXA4 (Homo sapiens, UniProt Q00056 201-287, R217L)
# HOXA4 (Homo sapiens, UniProt Q00056 201-287, R217L), sequence (Q00056 201-287 R217L): as the sequence (Q00056 201-287 W262R) above, with R17L, R62W counted along it
# HOXA4 [32] = target: HOXA4 (Homo sapiens, UniProt Q00056 201-287)
# HOXA4 (Homo sapiens, UniProt Q00056 201-287), sequence (Q00056 201-287): as the sequence (Q00056 201-287 W262R) above, with R62W counted along it
# HOXA4 [33] = target: HOXA4 (Homo sapiens, UniProt Q00056 201-287, W262F)
# HOXA4 (Homo sapiens, UniProt Q00056 201-287, W262F), sequence (Q00056 201-287 W262F): as the sequence (Q00056 201-287 W262R) above, with R62F counted along it
# HOXB6 [34] = target: HOXB6 (Homo sapiens, UniProt P17509 132-218)
# HOXB6 (Homo sapiens, UniProt P17509 132-218), sequence (P17509 132-218): as the sequence (P17509 132-218 K202E) above, with E71K counted along it
# VENTX [35] = target: T14, VENTX (Homo sapiens, UniProt O95231 78-163, R121Q)
# T14 sequence: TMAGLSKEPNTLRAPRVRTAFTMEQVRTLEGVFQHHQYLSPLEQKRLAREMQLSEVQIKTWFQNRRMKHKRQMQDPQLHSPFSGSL
# HOXC9 [36] = target: HOXC9 (Homo sapiens, UniProt P31274 178-260, K195R)
# HOXC9 (Homo sapiens, UniProt P31274 178-260, K195R), sequence (P31274 178-260 K195R): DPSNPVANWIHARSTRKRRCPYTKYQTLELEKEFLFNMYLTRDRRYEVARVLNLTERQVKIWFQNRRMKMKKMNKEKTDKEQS
# VENTX [37] = target: T15, VENTX (Homo sapiens, UniProt O95231 78-163)
# T15 sequence: T14 sequence with Q44R
# VENTX [38] = target: T16, VENTX (Homo sapiens, UniProt O95231 78-163, Y115F)
# T16 sequence: T14 sequence with Y38F, Q44R
# HOXC9 [39] = target: HOXC9 (Homo sapiens, UniProt P31274 178-260)
# HOXC9 (Homo sapiens, UniProt P31274 178-260), sequence (P31274 178-260): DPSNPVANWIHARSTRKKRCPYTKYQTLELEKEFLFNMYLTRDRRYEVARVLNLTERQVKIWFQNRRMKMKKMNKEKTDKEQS
# HOXC9 [40] = target: HOXC9 (Homo sapiens, UniProt P31274 178-260, R193K)
# HOXC9 (Homo sapiens, UniProt P31274 178-260, R193K), sequence (P31274 178-260 R193K): as the sequence (P31274 178-260) above, with R16K counted along it
# HOXC9 [41] = target: HOXC9 (Homo sapiens, UniProt P31274 178-260, R222W)
# HOXC9 (Homo sapiens, UniProt P31274 178-260, R222W), sequence (P31274 178-260 R222W): as the sequence (P31274 178-260) above, with R45W counted along it
# HOXB9 [42] = target: HOXB9 (Homo sapiens, UniProt P17482 171-250, T197M)
# HOXB9 (Homo sapiens, UniProt P17482 171-250, T197M), sequence (P17482 171-250 T197M): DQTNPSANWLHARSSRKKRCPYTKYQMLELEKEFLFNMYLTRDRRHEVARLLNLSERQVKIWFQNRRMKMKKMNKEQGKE
# HOXC10 [43] = target: HOXC10 (Homo sapiens, UniProt Q9NYD6 254-340)
# HOXC10 (Homo sapiens, UniProt Q9NYD6 254-340), sequence (Q9NYD6 254-340): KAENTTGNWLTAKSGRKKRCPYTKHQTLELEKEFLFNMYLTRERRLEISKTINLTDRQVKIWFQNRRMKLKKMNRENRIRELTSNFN
# HOXB9 [44] = target: HOXB9 (Homo sapiens, UniProt P17482 171-250)
# HOXB9 (Homo sapiens, UniProt P17482 171-250), sequence (P17482 171-250): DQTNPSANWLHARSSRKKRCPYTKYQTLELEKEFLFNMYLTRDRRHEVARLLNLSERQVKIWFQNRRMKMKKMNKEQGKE
# HOXC10 [45] = target: HOXC10 (Homo sapiens, UniProt Q9NYD6 254-340, K271E)
# HOXC10 (Homo sapiens, UniProt Q9NYD6 254-340, K271E), sequence (Q9NYD6 254-340 K271E): as the sequence (Q9NYD6 254-340) above, with K18E counted along it
# HOXB9 [46] = target: HOXB9 (Homo sapiens, UniProt P17482 171-250, R186Q)
# HOXB9 (Homo sapiens, UniProt P17482 171-250, R186Q), sequence (P17482 171-250 R186Q): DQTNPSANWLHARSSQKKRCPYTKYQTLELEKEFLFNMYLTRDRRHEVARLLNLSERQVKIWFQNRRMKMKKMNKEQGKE
# SHOX (Homo sapiens, UniProt O15266 103-189), sequence (O15266 103-189): as the sequence (O15266 103-189 R173C) above, with C71R counted along it
sequence,measurement,setting,value
GGAGCGGA,binding signal,SHOX [1],"7.25 upbm affinity estimate (log intensity, higher = more binding, comparable within an allelic series)"
same,binding signal,SIX6 [2],"9.19 upbm affinity estimate (log intensity, higher = more binding, comparable within an allelic series)"
same,binding signal,SIX6 [3],"8.94 upbm affinity estimate (log intensity, higher = more binding, comparable within an allelic series)"
same,binding signal,SIX6 [4],"9.15 upbm affinity estimate (log intensity, higher = more binding, comparable within an allelic series)"
same,binding signal,SIX6 [5],"8.85 upbm affinity estimate (log intensity, higher = more binding, comparable within an allelic series)"
same,binding signal,SIX6 [6],"9.13 upbm affinity estimate (log intensity, higher = more binding, comparable within an allelic series)"
same,binding signal,SIX6 [7],"9.14 upbm affinity estimate (log intensity, higher = more binding, comparable within an allelic series)"
same,binding signal,SIX6 [8],"9.05 upbm affinity estimate (log intensity, higher = more binding, comparable within an allelic series)"
same,binding signal,SIX6 [9],"9.13 upbm affinity estimate (log intensity, higher = more binding, comparable within an allelic series)"
same,binding signal,HOXA2 [10],"7.31 upbm affinity estimate (log intensity, higher = more binding, comparable within an allelic series)"
same,binding signal,SIX6 [11],"9.15 upbm affinity estimate (log intensity, higher = more binding, comparable within an allelic series)"
same,binding signal,MSX2 [12],"9.51 upbm affinity estimate (log intensity, higher = more binding, comparable within an allelic series)"
same,binding signal,SIX6 [13],"9.08 upbm affinity estimate (log intensity, higher = more binding, comparable within an allelic series)"
same,binding signal,SHOX [14],"7.2 upbm affinity estimate (log intensity, higher = more binding, comparable within an allelic series)"
same,binding signal,HOXA2 [15],"10.3 upbm affinity estimate (log intensity, higher = more binding, comparable within an allelic series)"
same,binding signal,MSX2 [16],"9.6 upbm affinity estimate (log intensity, higher = more binding, comparable within an allelic series)"
same,binding signal,SIX6 [17],"9.14 upbm affinity estimate (log intensity, higher = more binding, comparable within an allelic series)"
same,binding signal,SIX6 [18],"9.16 upbm affinity estimate (log intensity, higher = more binding, comparable within an allelic series)"
same,binding signal,SIX6 [19],"9.13 upbm affinity estimate (log intensity, higher = more binding, comparable within an allelic series)"
same,binding signal,MSX2 [20],"9.62 upbm affinity estimate (log intensity, higher = more binding, comparable within an allelic series)"
same,binding signal,HOXA2 [21],"10.5 upbm affinity estimate (log intensity, higher = more binding, comparable within an allelic series)"
same,binding signal,HOXA2 [22],"7.46 upbm affinity estimate (log intensity, higher = more binding, comparable within an allelic series)"
GGCGGGCA,binding signal,SHOX [1],"7.13 upbm affinity estimate (log intensity, higher = more binding, comparable within an allelic series)"
same,binding signal,CRX [23],"8.31 upbm affinity estimate (log intensity, higher = more binding, comparable within an allelic series)"
same,binding signal,CRX [24],"8.21 upbm affinity estimate (log intensity, higher = more binding, comparable within an allelic series)"
same,binding signal,HOXD13 [25],"9.46 upbm affinity estimate (log intensity, higher = more binding, comparable within an allelic series)"
same,binding signal,SHOX [14],"7.15 upbm affinity estimate (log intensity, higher = more binding, comparable within an allelic series)"
same,binding signal,HOXD13 [26],"9.45 upbm affinity estimate (log intensity, higher = more binding, comparable within an allelic series)"
same,binding signal,HOXD13 [27],"9.59 upbm affinity estimate (log intensity, higher = more binding, comparable within an allelic series)"
same,binding signal,CRX [28],"8.39 upbm affinity estimate (log intensity, higher = more binding, comparable within an allelic series)"
GCATTAAA,binding signal,SHOX [1],"8.99 upbm affinity estimate (log intensity, higher = more binding, comparable within an allelic series)"
CAGGGAGG,binding signal,SHOX [1],"6.88 upbm affinity estimate (log intensity, higher = more binding, comparable within an allelic series)"
same,binding signal,HOXA4 [29],"9.65 upbm affinity estimate (log intensity, higher = more binding, comparable within an allelic series)"
same,binding signal,HOXB6 [30],"8.81 upbm affinity estimate (log intensity, higher = more binding, comparable within an allelic series)"
same,binding signal,HOXA4 [31],"9.79 upbm affinity estimate (log intensity, higher = more binding, comparable within an allelic series)"
same,binding signal,SHOX [14],"7 upbm affinity estimate (log intensity, higher = more binding, comparable within an allelic series)"
same,binding signal,HOXA4 [32],"9.91 upbm affinity estimate (log intensity, higher = more binding, comparable within an allelic series)"
same,binding signal,HOXA4 [33],"9.86 upbm affinity estimate (log intensity, higher = more binding, comparable within an allelic series)"
same,binding signal,HOXB6 [34],"8.85 upbm affinity estimate (log intensity, higher = more binding, comparable within an allelic series)"
GCTGATGA,binding signal,SHOX [1],"8.21 upbm affinity estimate (log intensity, higher = more binding, comparable within an allelic series)"
CGTGAGAG,binding signal,SHOX [1],"7.22 upbm affinity estimate (log intensity, higher = more binding, comparable within an allelic series)"
same,binding signal,VENTX [35],"8.23 upbm affinity estimate (log intensity, higher = more binding, comparable within an allelic series)"
same,binding signal,HOXC9 [36],"9.74 upbm affinity estimate (log intensity, higher = more binding, comparable within an allelic series)"
same,binding signal,VENTX [37],"8.19 upbm affinity estimate (log intensity, higher = more binding, comparable within an allelic series)"
same,binding signal,VENTX [38],"8.23 upbm affinity estimate (log intensity, higher = more binding, comparable within an allelic series)"
same,binding signal,HOXC9 [39],"9.82 upbm affinity estimate (log intensity, higher = more binding, comparable within an allelic series)"
same,binding signal,SHOX [14],"7.25 upbm affinity estimate (log intensity, higher = more binding, comparable within an allelic series)"
same,binding signal,HOXC9 [40],"9.77 upbm affinity estimate (log intensity, higher = more binding, comparable within an allelic series)"
same,binding signal,HOXC9 [41],"9.81 upbm affinity estimate (log intensity, higher = more binding, comparable within an allelic series)"
GAATTAGA,binding signal,SHOX [1],"9.8 upbm affinity estimate (log intensity, higher = more binding, comparable within an allelic series)"
CGCTGACC,binding signal,SHOX [1],"7.27 upbm affinity estimate (log intensity, higher = more binding, comparable within an allelic series)"
same,binding signal,HOXB9 [42],"8.61 upbm affinity estimate (log intensity, higher = more binding, comparable within an allelic series)"
same,binding signal,HOXC10 [43],"10.1 upbm affinity estimate (log intensity, higher = more binding, comparable within an allelic series)"
same,binding signal,HOXB9 [44],"8.64 upbm affinity estimate (log intensity, higher = more binding, comparable within an allelic series)"
same,binding signal,SHOX [14],"7.24 upbm affinity estimate (log intensity, higher = more binding, comparable within an allelic series)"
same,binding signal,HOXC10 [45],"10.1 upbm affinity estimate (log intensity, higher = more binding, comparable within an allelic series)"
same,binding signal,HOXB9 [46],"8.66 upbm affinity estimate (log intensity, higher = more binding, comparable within an allelic series)"
CCCCGGGA,binding signal,SHOX [1],"7.25 upbm affinity estimate (log intensity, higher = more binding, comparable within an allelic series)"
same,binding signal,HOXA4 [29],"9.71 upbm affinity estimate (log intensity, higher = more binding, comparable within an allelic series)"
same,binding signal,HOXA4 [31],"9.86 upbm affinity estimate (log intensity, higher = more binding, comparable within an allelic series)"
same,binding signal,SHOX [14],"7.27 upbm affinity estimate (log intensity, higher = more binding, comparable within an allelic series)"
same,binding signal,HOXA4 [32],"9.8 upbm affinity estimate (log intensity, higher = more binding, comparable within an allelic series)"
same,binding signal,HOXA4 [33],"9.99 upbm affinity estimate (log intensity, higher = more binding, comparable within an allelic series)"
AATGGTAC,binding signal,SHOX [1],"8.43 upbm affinity estimate (log intensity, higher = more binding, comparable within an allelic series)"
CGAGCGCC,binding signal,SHOX [1],"7.01 upbm affinity estimate (log intensity, higher = more binding, comparable within an allelic series)"
same,binding signal,HOXA4 [29],"9.78 upbm affinity estimate (log intensity, higher = more binding, comparable within an allelic series)"
same,binding signal,HOXA4 [31],"9.82 upbm affinity estimate (log intensity, higher = more binding, comparable within an allelic series)"
same,binding signal,SHOX [14],"7.09 upbm affinity estimate (log intensity, higher = more binding, comparable within an allelic series)"
same,binding signal,HOXA4 [32],"9.8 upbm affinity estimate (log intensity, higher = more binding, comparable within an allelic series)"
same,binding signal,HOXA4 [33],"9.91 upbm affinity estimate (log intensity, higher = more binding, comparable within an allelic series)"
